Screen size: about 69,000 compounds; about 8,600 (12%) showed an effect of 50% or more. The sample holds strong results, similar compounds and a random draw of the others, so the mix is not that of the screen.
What follows are compounds tested on Plasmodium berghei (assay: Screen against P. berghei liver stage (PbLuc), transformed with Luciferase, at 10uM). Conditions: tested at 10 uM.
Type: functional, HepG2
`Cn1nc(CN2CCOCC2)c2c1CN(Cc1ccsc1)C2` gave an INHIBITION of 8.03%. Compound `O=C(c1n[nH]cc1Cl)N1CCCC(n2nnc3cc(F)ccc32)C1` (stereo unspecified) has an INHIBITION of 38.8%. With `O=C(c1ccco1)N1CCc2c(COCC3CC3)cncc2C1` the INHIBITION was -3.88%. Compound `CCC(=O)Nc1ccc(C(C)NC(=O)COCCOC)cc1` (stereo unspecified) has an INHIBITION of -28.4%. Compound `Cn1nc(C(=O)N2CCOCC2)cc1C(=O)Nc1ccc(Cl)cc1Cl` has an INHIBITION of -8.66%. Work on `Cc1cnc(C(=O)N2CC[C@@H]3CN(c4ncccn4)CCO[C@@H]3C2)cn1` yielded an INHIBITION of 56.7%. With `CC(C)(C)C1SCC(=O)Nc2c1c(O)nn2C1CCCC1` (stereo unspecified) the INHIBITION was 48%. `O=C(O)c1ccn(COc2c(Cl)cccc2Cl)n1` was tested, and the INHIBITION was 0.207%. `O=C(CC1CC1)N1CCN(Cc2ccncc2)c2ncccc2C1` gave an INHIBITION of -45.8%. With `CS(=O)(=O)CCC(=O)Nc1ccsc1` the INHIBITION was -120%. `O=C(CC1CCN(c2ncnc3ccccc23)CC1)N1CCCC1` gave an INHIBITION of 53.2%. `COc1cc(C)ccc1OCc1nc(C(=O)N2CCCO2)co1` showed an INHIBITION of 67.5%. Work on `Cc1noc2nc(C3CCN(Cc4ccccn4)CC3)cc(C(F)F)c12` yielded an INHIBITION of 47.1%. `COc1ncccc1C(=O)N1CCCC1c1nc(-c2ccccc2)n[nH]1` (stereo unspecified) gave an INHIBITION of 47.6%. Compound `CNC(=O)C1CN(C(=O)COc2ccccc2)Cc2cn(C)nc21` (stereo unspecified) has an INHIBITION of 42.6%. In the case of `COCc1noc(-c2ccc(N3CCCCC3CCCO)nc2)n1` (stereo unspecified), the INHIBITION is reported as 35.8%. Work on `CC(Cc1c(F)cccc1F)NC(=O)Nc1cnn(CC(N)=O)c1` (stereo unspecified) yielded an INHIBITION of 31.1%. Compound `O=C(c1csnn1)N1CCc2[nH]nc(COc3cccc(Cl)c3)c2C1` has an INHIBITION of 73%. `Cc1cc(C(=O)N2CC[C@H]3[C@@H]2CCC(=O)N3c2ccccc2)no1` was tested, and the INHIBITION was 53.9%. `c1cc(CN2CCC3(CC2)COC(COCC2CC2)C3)cs1` (stereo unspecified) gave an INHIBITION of 19.8%. `Cc1cc(N2CCCC2)c(C#N)c(C)n1` was tested, and the INHIBITION was 4.62%. For `Cc1cc(NC(=O)CN2CCCC(Cn3nc(C)nc3C)C2)n(C)n1` (stereo unspecified), the INHIBITION was -22.15%. `Cn1cccc1C(=O)N1CCC2(CC1)CCN2S(C)(=O)=O` was tested, and the INHIBITION was 20.1%. For `Cc1csc(CN2CC(CO)Oc3ccccc32)n1` (stereo unspecified), the INHIBITION was 24.3%. Compound `COc1cccc(N2CCN(CC(O)c3cc(C)ccc3C)CC2)c1` (stereo unspecified) has an INHIBITION of 67.9%. `O=C(c1cccnc1)N1CCc2c(COCC3CC3)cncc2C1` was tested, and the INHIBITION was -5.05%. With `COc1cccc2c1OCC(NC(=O)NC1CCN(C3CC3)CC1)C2` (stereo unspecified) the INHIBITION was -3.16%. Compound `Cc1nc(C)c(Cn2ccnc2-c2cc(CN(C)C)cs2)s1` has an INHIBITION of 30.9%. Compound `Cc1cn2c(n1)CCC(NC(=O)CCC(F)(F)F)C2` (stereo unspecified) has an INHIBITION of 54.9%. With `Cc1ncsc1CN1C[C@@H]2COC[C@]2(C(=O)NCc2cccnc2)C1` the INHIBITION was 42.1%. `OC1(CN2CCC(Oc3cccnc3)CC2)CNCCOC1` (stereo unspecified) gave an INHIBITION of -16.8%. Compound `COc1c(CNC2CCOc3c(Cl)cccc32)c(C)nn1C` (stereo unspecified) has an INHIBITION of 77.8%. `COc1ccnc(CNc2nc(C)nc3ccsc23)c1` was tested, and the INHIBITION was 76.9%. With `O=C(CC1CN(Cc2ccccc2)CCO1)NC1CCCC1` (stereo unspecified) the INHIBITION was -15.8%. `CN1Cc2cnn(CC3CCCC3)c2C(COCC2CC2)C1` (stereo unspecified) gave an INHIBITION of 26.3%. `CNC(=O)COc1ccccc1CNC1CCc2nc(C)nn2C1` (stereo unspecified) showed an INHIBITION of -24.4%. For `COCC(=O)N1CC(c2ccnc(Nc3cc(C(F)(F)F)ccn3)n2)C1`, the INHIBITION was -12.3%. With `CC(C)N(Cc1ccccn1)Cc1nc2c(cnn2C)c(=O)[nH]1` the INHIBITION was 25.65%. With `Cn1nnnc1SC1CCc2ccccc2NC1=O` (stereo unspecified) the INHIBITION was 56.3%. In the case of `Cn1cc(I)c(C(=O)NC2CCCCC2)n1`, the INHIBITION is reported as 25.4%. `CS(=O)(=O)c1ccc(CNC(=O)Nc2cn[nH]c2)cc1` showed an INHIBITION of -21.7%. `CN1CCC(NC(=O)c2cc(C3CCCCC3)nc3ccccc23)CC1` was tested, and the INHIBITION was 10.5%. `CC(C)n1nc2c(cc1=O)CN(Cc1nc3ccccc3o1)CC2` showed an INHIBITION of 26.5%. `Cc1noc(C)c1CN1C(=O)[C@@H]2CC[C@H]1CN(Cc1ccc(Cl)cc1)C2` showed an INHIBITION of -48.1%. In the case of `COC(=O)CCCC(=O)N1CCC(CO)(CCc2ccccc2)CC1`, the INHIBITION is reported as 30.7%. For `Cc1cccc(-c2ccc(C(=O)NCC3CCCO3)c(=O)[nH]2)c1` (stereo unspecified), the INHIBITION was -29.1%. With `Cc1csc2c(N3CCC(NCCCc4ccncc4)CC3)ncnc12` the INHIBITION was 43.5%. `Cn1cc(CN2CCCC(CCc3ccc(F)cc3F)C2)cn1` (stereo unspecified) was tested, and the INHIBITION was 43%. Compound `CN(Cc1ccco1)[C@@H]1CN(C(=O)c2ccnnc2)[C@@H]2CCCO[C@H]12` has an INHIBITION of 41.8%. For `CCc1noc(C(C)N2CCN(Cc3noc(C)n3)CC2)n1` (stereo unspecified), the INHIBITION was 61.3%. For `Cc1nc(CN2CCC3(CC2)NC(=O)CC3c2ccncc2)cs1` (stereo unspecified), the INHIBITION was 45.7%. `COc1ccc(C(=O)NC2CC2)c(OC)c1` showed an INHIBITION of 23.6%. In the case of `Cc1cccc(C(C)(C)NC(=O)CS(=O)(=O)CC(C)C)c1`, the INHIBITION is reported as 64.5%. `c1ccc(-c2nc(CN3CCCC(Cn4cncn4)C3)cs2)cc1` (stereo unspecified) gave an INHIBITION of -7.35%. With `O=C1C[C@@H]2CC[C@H](CN1)N2C(=O)CCc1ccc2c(c1)OCO2` the INHIBITION was 17.6%. `COCCN(C/C=C/c1ccccc1)Cc1ccccn1` was tested, and the INHIBITION was 27.8%. For `CC(C)n1nc2c(cc1=O)CN(c1ncnc3ccsc13)CC2`, the INHIBITION was 86.8%. Compound `O=C(c1ccco1)N1CCCC2(CN(Cc3ccoc3)CCO2)C1` (stereo unspecified) has an INHIBITION of -8.25%. `CC(C)(C)CCCC(=O)Nc1ccnn1C1CCS(=O)(=O)C1` (stereo unspecified) showed an INHIBITION of 46.6%. `CC(C)c1nn(C)c(N(C)C)c1CNCCC(=O)NC1CCCC1` showed an INHIBITION of 35.8%. Work on `O=C(CC1Cn2ncnc2NC1=O)Nc1cccc(C(F)(F)F)c1` (stereo unspecified) yielded an INHIBITION of 54%. For `Cc1cc(OC(F)F)c(C(=O)N2CCN(C3CC3)CC2)s1`, the INHIBITION was -3.47%. `O=C(CCn1c(C(F)F)cc2cccnc21)NC1CC1` showed an INHIBITION of 22%. `O=C(NC1CCCC1)C1Cc2nc(-c3ccsc3)sc2N1CC1CC1` (stereo unspecified) showed an INHIBITION of -2.35%. Compound `CN1[C@H](Cn2cccn2)C[C@@H]2CN(C(=O)Cc3cccs3)CC[C@@H]21` has an INHIBITION of 37.4%. With `Cc1cc(NC(=O)CN2CCCC2c2c(C)nn(C)c2C)on1` (stereo unspecified) the INHIBITION was 5.03%. In the case of `COC(=O)C1CN(Cc2nc(C(C)(C)C)cs2)C[C@@H](C)O1` (stereo partly specified), the INHIBITION is reported as 21.7%. `COc1cc(C)ccc1OCCC(=O)N1CCC(C(N)=O)C1` (stereo unspecified) showed an INHIBITION of -24.9%. Work on `CCOCc1cnc2n1CCN(C(=O)c1cccc3c1OCCO3)C2C` (stereo unspecified) yielded an INHIBITION of 52.1%. `Cc1noc(C2CCCN(C(=O)c3cc(-c4ccccc4)on3)C2)n1` (stereo unspecified) showed an INHIBITION of 47.7%. `COc1ccc(CN2CCO[C@H]3[C@H](Oc4ccccn4)CC[C@@H]32)cc1` was tested, and the INHIBITION was 41.2%.

Source: ChEMBL document CHEMBL4513216, “Probing the Open Global Health Chemical Diversity Library for Multistage-Active Starting Points for Next-Generation Antimalarials” (ACS Infect Dis, 2020)
